Laboratory results: PubChem BioAssay (NCATS)
Inconclusive results are not listed. A call without a number means that no potency is given here. Activity calls are given as the source filed them. Calls come from the whole dose curve; as a rule, active = well fitted inhibition curve with a large enough effect; inconclusive = small, poorly fitted or top-dose-only effect; inactive = flat fitted curve, though single readings scatter.

Legend:
Test in all cases: qHTS profiling for inhibitors of Plasmodium falciparum proliferation (AID 504749); note: nearly all actives have a fitted effect of over 60% in size
Conditions in all cases: P. falciparum in erythrocytes, SYBR Green DNA, 72 h; series mostly up to 28.7 µM
CP286 = test system: CP286
Method in brief: (§1)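 P. falciparum-infected erythrocytes (0.3% parasitemia, 2.5% hematocrit) incubated with compound 72 h at 37 C, 5% CO2. Parasite DNA detected by SYBR Green after lysis, overnight at room temperature; normalised to 0.29 uM artemisinin and DMSO.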

CP291 = test system: CP291
Method in brief: as §1

CP305 = test system: CP305
Method in brief: as §1

CP315 = test system: CP315
Method in brief: as §1

CP325 = test system: CP325
Method in brief: as §1

CP329 = test system: CP329
Method in brief: as §1

CP335 = test system: CP335
Method in brief: as §1

DFO2036 = test system: DFO2036
Method in brief: as §1

DIV14 = test system: DIV14
Method in brief: as §1

DIV17 = test system: DIV17
Method in brief: as §1

DIV30 = test system: DIV30
Method in brief: as §1

Dd2 = test system: Dd2
Method in brief: as §1

ECU = test system: ECU
Method in brief: as §1

FAB9 = test system: FAB9
Method in brief: as §1

GB4 = test system: GB4
Method in brief: as §1

HB3 = test system: HB3
Method in brief: as §1

ICS = test system: ICS
Method in brief: as §1

JCK = test system: JCK
Method in brief: as §1

N140 = test system: N140
Method in brief: as §1

CP297 = test system: CP297
Method in brief: as §1
Potency is the fitted concentration of half-maximal effect.

Row | SMILES | Potency (CP286) | Potency (CP291) | Potency (CP305) | Potency (CP315) | Potency (CP325) | Potency (CP329) | Potency (CP335) | Potency (DFO2036) | Potency (DIV14) | Potency (DIV17) | Potency (DIV30) | Potency (Dd2) | Potency (ECU) | Potency (FAB9) | Potency (GB4) | Potency (HB3) | Potency (ICS) | Potency (JCK) | Potency (N140) | Potency (CP297)
1 | CS(=O)(=O)CCNCc1ccc(-c2ccc3ncnc(Nc4ccc(OCc5cccc(F)c5)c(Cl)c4)c3c2)o1 | inactive | inactive | inactive | inactive | inactive | inactive | inactive | inactive | inactive | inactive | inactive | inactive | inactive | inactive | inactive | inactive | inactive | inactive | inactive | –
2 | CCOC(=O)Nc1ccc(NCc2ccc(F)cc2)nc1N | 8.91 µM (active) | – | – | – | – | – | 6.01 µM (active) | – | 15.1 µM (active) | 15.1 µM (active) | 16.9 µM (active) | 12.6 µM (active) | 11.2 µM (active) | – | – | 8.91 µM (active) | 6.31 µM (active) | 14.1 µM (active) | 10 µM (active) | –
3 | O=C(Nc1ccc([N+](=O)[O-])cc1Cl)c1cc(Cl)ccc1O | 1.78 µM (active) | 1.2 µM (active) | 2.13 µM (active) | – | – | – | 1.51 µM (active) | – | 1.07 µM (active) | 1.2 µM (active) | – | 0.891 µM (active) | 1 µM (active) | inactive | 1.35 µM (active) | – | 0.631 µM (active) | inactive | 0.631 µM (active) | 8.49 µM (active)
4 | COc1nc(C)nc(Cl)c1NC1=NCCN1 | inactive | inactive | inactive | inactive | inactive | inactive | inactive | inactive | inactive | inactive | inactive | inactive | inactive | inactive | inactive | inactive | inactive | inactive | inactive | –
5 | CN1CCC(=C2c3ccccc3C=Cc3ccccc32)CC1 | inactive | inactive | inactive | inactive | inactive | inactive | – | inactive | – | – | inactive | – | inactive | inactive | – | inactive | – | inactive | inactive | inactive
6 | CN1CCC(=C2c3ccccc3CC(=O)c3sccc32)CC1 | inactive | – | – | inactive | – | – | – | inactive | 5.36 µM (active) | 6.01 µM (active) | – | 4.47 µM (active) | 7.08 µM (active) | 6.31 µM (active) | 1.51 µM (active) | inactive | – | – | – | –
7 | NC12CC3CC(CC(C3)C1)C2 | inactive | inactive | inactive | inactive | inactive | inactive | – | inactive | inactive | inactive | inactive | inactive | inactive | inactive | – | inactive | inactive | – | inactive | –
8 | CC12CC3CC(C)(C1)CC(N)(C3)C2 | inactive | inactive | inactive | inactive | inactive | inactive | inactive | inactive | – | – | inactive | 5.01 µM (active) | inactive | inactive | – | inactive | inactive | inactive | inactive | –
9 | O=C(c1ccc(OCCN2CCCCC2)cc1)c1c(-c2ccc(O)cc2)sc2cc(O)ccc12 | 3.55 µM (active) | – | – | 19 µM (active) | – | – | 6.75 µM (active) | – | 12 µM (active) | 15.1 µM (active) | – | 14.1 µM (active) | – | – | 8.49 µM (active) | 7.08 µM (active) | 2 µM (active) | – | 11.2 µM (active) | 12 µM (active)
10 | Clc1ccc(C(c2ccccc2Cl)C(Cl)Cl)cc1 (centres undefined) | – | inactive | – | inactive | inactive | – | – | inactive | – | – | – | inactive | inactive | inactive | – | inactive | – | inactive | inactive | –
11 | O=c1c(O)c(-c2ccc(O)c(O)c2)oc2cc(O)cc(O)c12 | 11.2 µM (active) | – | – | – | – | – | – | – | 15.1 µM (active) | – | – | – | inactive | – | 12 µM (active) | – | 7.94 µM (active) | inactive | inactive | –
12 | Clc1ccc2c(c1)C(N1CCNCC1)=Nc1ccccc1O2 | – | inactive | inactive | inactive | inactive | inactive | – | – | – | – | inactive | – | – | inactive | – | – | – | inactive | – | –
13 | CN(CCOc1ccc(NS(C)(=O)=O)cc1)CCc1ccc(NS(C)(=O)=O)cc1 | inactive | inactive | inactive | inactive | inactive | inactive | inactive | inactive | inactive | inactive | inactive | inactive | inactive | inactive | inactive | inactive | inactive | inactive | inactive | –
14 | CC(C)NCC(O)COc1ccc(CCOCC2CC2)cc1 (centres undefined) | inactive | inactive | inactive | inactive | inactive | inactive | – | – | – | – | – | – | – | inactive | – | – | 5.01 µM (active) | inactive | – | inactive
15 | Cn1ccc2cc3c(cc21)CCN3C(=O)Nc1cccnc1 | – | – | – | – | – | – | – | – | 12 µM (active) | – | – | inactive | – | inactive | 15.1 µM (active) | inactive | – | – | – | –
16 | CCCCc1oc2ccccc2c1C(=O)c1cc(I)c(OCCN(CC)CC)c(I)c1 | 11.2 µM (active) | – | – | inactive | – | – | 9.53 µM (active) | – | 7.57 µM (active) | 13.5 µM (active) | 8.49 µM (active) | 11.2 µM (active) | 8.91 µM (active) | – | 9.53 µM (active) | 11.2 µM (active) | 3.55 µM (active) | – | 5.01 µM (active) | –
17 | CN(C)CCOC(c1ccccc1)c1ccccc1 | – | – | – | inactive | – | inactive | inactive | inactive | – | – | – | – | inactive | inactive | – | inactive | – | inactive | – | –
18 | CCC1(c2ccccc2)C(=O)NCNC1=O | inactive | inactive | inactive | inactive | inactive | inactive | – | inactive | inactive | inactive | inactive | inactive | inactive | inactive | inactive | inactive | – | inactive | inactive | inactive
19 | CC1(CN2CCC(n3c(=O)[nH]c4ccccc43)CC2)OCc2ccccc2-n2cccc21 (centres undefined) | – | – | – | inactive | inactive | inactive | – | – | 9.53 µM (active) | 13.5 µM (active) | 13.5 µM (active) | 11.2 µM (active) | 10 µM (active) | inactive | – | – | 3.98 µM (active) | inactive | 12.6 µM (active) | –
20 | CNCCCC12CCC(c3ccccc31)c1ccccc12 | – | – | inactive | inactive | inactive | inactive | inactive | inactive | – | 10.7 µM (active) | – | – | inactive | inactive | 8.49 µM (active) | inactive | – | inactive | inactive | –
21 | CN(C)CCCN1c2ccccc2CCc2ccc(Cl)cc21 | – | – | inactive | inactive | inactive | inactive | – | inactive | 1.51 µM (active) | 3.38 µM (active) | – | – | – | inactive | 8.49 µM (active) | inactive | 10 µM (active) | inactive | – | –
